This is part of a sample that, as a whole, favours compounds with a hit. Of some 83,000 tested, about 20% had one in any assay.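 Values shown are percent growth following 48 h exposure of cells in 96-well plates to a single concentration of compound; below 10 was considered active.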 Activity calls are given as the source filed them.
tested on: SNB-19 CNS; assay: NCI-60 one-dose screen, 48 h (100 = growth as untreated, 0 = no growth, -100 = all killed); details: 10 µM unless noted
Procedure: Growth inhibition of the SNB-19 human tumor cell line is measured as a screen for anti-cancer activity. Cells are grown in 96 well plates and exposed to the test compound for 48 hours. Compounds are tested at a single concentration, which is 10^-5 M for most compounds. The reported endpoint is percent growth (GI% or GIPRCNT), where numbers from 0 - 100% represent growth inhibition, and numbers from -100% - 0 represent cell death. For example, a value of 40 represents 60% growth inhibition. A value of 0 means no net growth occurred over the course of the experiment. A value of -40 indicates 40% of cells at the beginning of the experiment died by the end of the experiment. A value of -100 means all cells are dead at the end of the experiment.
NCI-60 Human Tumor Cell Lines Screen was performed using the standard one-dose NCI protocol, which is described in more detail at https://dtp.cancer.gov/discovery_development/nci-60/default.htm.
Compounds with GIPRCNT values below 10 were considered active. Activity score was based on GIPRCNT using the following formula: […]
Score is 0 for GIPRCNT values of 100 or above, 50 for GIPRCNT values of 0, and 100 for GIPRCNT values of -100.

| Structure (SMILES) | growth |
| --- | --- |
| COc1cc2cc(Oc3ccc(NC(=O)Nc4cc(C(F)(F)F)cc(C(F)(F)F)c4)cc3)c(C)nc2cc1OCCN1CCCCC1 | -92.2% (active) |
| NC(=O)c1c(NC(=O)c2ccc(C(F)(F)F)cc2Cl)sc2c1CCC(=O)C2 | 14% (inactive) |
| C=C(CNCCc1ccc(O)cc1)[C@@H]1CC[C@]2(COC3CCCCO3)CC[C@]3(C)[C@H](CC[C@@H]4[C@@]5(C)CCC(NCCO)C(C)(C)[C@@H]5CC[C@]43C)[C@@H]12 (stereo not given in full) | -93.9% (active) |
| COc1ccc(/C=C2\COc3ccc(O)c(O)c3C2=O)c(OC)c1 | 76% (inactive) |
| COc1cc(NC(=O)c2cccc(-c3cc(=O)c4c(O)c(OC)c(OC)cc4o3)c2)cc(OC)c1OC | 50% (inactive) |
| CC(C)OC(=O)NNC(=O)c1ccncc1 | 105% (inactive) |
| Cc1nc(Nc2ccc(NC(=S)Nc3ccccc3)cc2)c2ccccc2n1 | 105% (inactive) |
| C=C(CNCCc1ccc(O)cc1)[C@@H]1CC[C@]2(COC3CCCCO3)CC[C@]3(C)[C@H](CC[C@@H]4[C@@]5(C)CCC(N)C(C)(C)[C@@H]5CC[C@]43C)[C@@H]12 (stereo not given in full) | -85.8% (active) |
| O=C(c1ccccc1)c1ccc(N2C(=O)C3C4c5ccccc5C(/C=C/C(=O)c5ccccn5)(c5ccccc54)C3C2=O)cc1 (stereo not given) | 28.2% (inactive) |
| Cc1cc2c(F)c(Oc3ncnc(Nc4ccc(N5C[C@@H](C)N[C@@H](C)C5)cc4)c3C#N)cc(F)c2[nH]1 | 37.4% (inactive) |
| CCCN1CCN(c2ccc3nc(-c4ccc5nc(-c6ccc(OCC)c(OCC)c6)[nH]c5c4)[nH]c3c2)CC1 | -39.7% (active) |
| O=C(CCCCCCCn1cc(-c2cccnc2)nn1)Nc1ccccc1-c1ccccc1 | 48.2% (inactive) |
| Cc1ccc(S(=O)(=O)Nc2sccc2-c2nc(-c3ccccc3)no2)cc1 | 94.4% (inactive) |
| COc1ccc(N=c2nc3sc4cc(Cl)ccc4n3c(N)c2C#N)cc1 | 82% (inactive) |
| CCN(CC)CC(=O)Nc1cccc(C(=O)OC(C)C)c1 | 106% (inactive) |
| N#Cc1c(NC(=O)c2ccccc2I)sc2c1CCCC2 | 39.2% (inactive) |
| NC(=O)c1c(NC(=O)c2ccccn2)sc2c1CCC(=O)C2 | 42.7% (inactive) |
| O=C1Nc2ccccc2/C1=N/N=C/c1ccsc1 | 95.5% (inactive) |
| C=C(C)[C@@H]1CC[C@]2(CNCCO)CC[C@]3(C)[C@H](CC[C@@H]4[C@@]5(C)CCC(N)[C@@](C)(CO)[C@@H]5CC[C@]43C)[C@@H]12 (stereo not given in full) | 29.8% (inactive) |
| CCNCCNc1cc(C2CCCC2)c(C#N)c2nc3ccccc3n12 | 36.8% (inactive) |

| Structure (SMILES) | growth |
| --- | --- |
| CC(C)(O)c1cccc(F)c1 | 97.6% (inactive) |
| COc1ccc(/C(C)=C(\c2ccc(Cl)cc2)c2ccc(OCCCN(C)C)cc2)cc1F | 67% (inactive) |
| C#CC[C@H](N)C(=O)O | 93.1% [20 µM] (inactive) |
| CN(C)S(=O)(=O)n1cnc([C@@H]2[C@@H]3C(=O)OC[C@@H]3C[C@]23N=CN(Cc2ccccc2)C3=O)c1 | 98.2% (inactive) |
| Cc1cc(-c2noc(C(F)(F)F)n2)ccc1N1CCN(c2cc(C(=O)N(C)C)no2)CC1 | 64.1% (inactive) |
| CN1CCN(c2ccc(Nc3ncc(Cl)c(NC[C@@H]4CCCO4)n3)cc2)CC1 | 53.9% (inactive) |
| COc1cc(C(=O)/C=C/c2c(-c3ccc(F)cc3)nc3ncccn23)cc(OC)c1OC | 88.2% (inactive) |
| COc1cc(/C=C/C(=O)c2cccc(-n3cc(-c4ccccc4)[nH]c3=O)c2)cc(OC)c1OC | 20.2% (inactive) |
| O=C1N(c2ccccc2)C(=S)N[C@]12[C@H](c1ccccc1)C1CCCN1[C@]21C(=O)NC2C=CC(Cl)=C[C@H]21 (stereo not given in full) | 101% (inactive) |
| C=C1C(=O)O[C@H]2[C@H]1CC/C(C(=O)NCCCCCCCCNC(=O)/C1=C/CC[C@@]3(C)O[C@H]3[C@H]3OC(=O)C(=C)[C@@H]3CC1)=C\CC[C@@]1(C)O[C@@H]21 | 99.3% (inactive) |
| CN(CCCCCCCCNc1ccnc2ccccc12)Cc1ccc(-c2ccc(-c3ccc(C#N)cc3)s2)cc1 | -14.6% (active) |
| COc1cc(C(=O)Nc2cc(O)c(CC=C(C)C)c(O)c2)cc2c1O[C@]1(C)CC[C@@H](O)C(C)(C)[C@H]1C2 | 53.4% (inactive) |
| Cc1nc2ccccc2c(/C=C/c2ccc(Cl)cc2)c1C(=O)/C=C/c1ccc(Cl)cc1 | -48.2% (active) |
| Cc1ccc(S(=O)(=O)N(CC[C@@H]2C[C@H]2c2cc3ccccc3o2)C(=O)NC2CCCCC2)cc1 | 99.8% (inactive) |
| CCN(CC)CCOC(=O)Nc1ccccc1Cl | 99.4% (inactive) |
| CCOC(=O)c1ccc(-c2ccc3cc(OC)ccc3c2)nc1C | 99.6% (inactive) |
| Cn1nnnc1-c1ccc(N)cc1 | 105% (inactive) |
| CCCc1cc(=O)oc2c3c(c4c(c12)OC(C)(C)C=C4)O[C@@H](C)[C@H](C)C3=O | 93.6% (inactive) |
| CN(C)c1ccc2cc(-c3ccccc3F)c(N)nc2c1 | 55.1% (inactive) |
| CCn1c(Sc2nnc(NC(=O)CSC(=S)N3CCCCC3)s2)nc2c1c(=O)n(C)c(=O)n2C | 87.5% (inactive) |
